# From PubChem
# Giardia killer – Giardia lamblia killing; Giardia lamblia trophozoite viability; activity change, % at 7.66 µM, hits read low; 340,000 compounds, 0.15% hits; in the data active = activity change below about -80%; inconclusive = between about -30% and that limit;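 also: parasites exposed to compound for two days anaerobically before the ATP read; % is scaled to controls: 0 for no effect and ±100 for the full control effect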
#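 Anaerobic 48 hrs incubation at 37 deg C of 100 trophozoites/well with test compounds; ATPLite 1-Step luminescence, 15-30 min RT, reports cellular ATP as viability.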
# HT1080NT lethal – kills 2HG-producing HT-1080-NT fibrosarcoma cells; 360,000 compounds, 1.6% hits; AID 686970; HT-1080-NT fibrosarcoma viability, CellTiter-Glo ATP luminescence, 48 h; Potency, µM (top dose mostly 46.1 µM), inactives show top-dose activity, negative = less viability, usual class: cytotoxic;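 also: NT is the 2HG producing partner of a matched IDH1 knockdown line; potency is read from the fitted curve at half-maximal effect; 0% = DMSO-treated cells and -100% = media-only wells without cells; nearly all actives have a fitted effect of over 55% in size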
#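 A 48-hour cytotoxicity screen used HT-1080-NT cells plated 2 hours before compound delivery. ATP-based CellTiter-Glo luminescence measured viability, normalized to DMSO and no-cell controls.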
# HepG2 tox – kills HepG2 cells in TGF-b inhibitor counter-screen. HepG2 CAGA-GFP viability, ATP luminescence, 18 h. 410,000 compounds, 0.76% hits. Potency, µM (top dose mostly 46.1 µM), for the others: top-dose activity change, negative = cytotoxicity, actives largely listed as cytotoxic; also: potency is read from the fitted curve at half-maximal effect
#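 HepG2 CAGA-GFP cells (1000/well, DMEM with 1% FBS) received compound, then TGF-beta at 500 pg/mL final, and were incubated 18 hours at 37 degrees C. Viability was read by CellTiter-Glo luminescence. Media-only wells were set as complete cell-killing and DMSO as no toxicity.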
# TGFb inhibitor – blocks TGF-b signaling; 410,000 compounds, 1.2% hits; HepG2 CAGA-GFP TGF-b/SMAD3 reporter, GFP fluorescence, 18 h; TGF-beta stimulated, 500 pg/mL final; Potency, µM (series often up to 46.1 µM), inactives show at the top dose activity, negative = inhibition, hits mostly inhibitors; also: potency is read from the fitted curve at half-maximal effect; % is scaled to controls: 0 for no effect and ±100 for the full control effect; nearly all actives have a fitted effect of over 65% in size
#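 Inhibition was scored as loss of TGF-beta-induced (500 pg/mL final, 18 hours, 37 degrees C) GFP in HEPG2 cells carrying a CAGA-GFP reporter, in DMEM with 1% FBS. Well GFP was summed per cell; Activity was normalised to unstimulated and stimulated DMSO wells, then concentration-response fitting.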
# HT1080 IDH1KD tx – HT-1080 IDH1 knockdown cell toxicity (counter line); HT-1080 IDH1 knockdown viability, ATP luminescence, 48 h; 360,000 compounds, 2% hits; Potency, µM (titrated, usually from 46.1 µM), for the others: at the top dose activity, negative = toxicity, usual class: cytotoxic;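 also: potency is read from the fitted curve at half-maximal effect; 0% = DMSO wells and -100% = cell-free medium wells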
#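 % activity derives from luminescence (CellTiter-Glo), normalised to DMSO and no-cell wells. HT-1080-IDH1KD cells, 750/well, had 48 h compound exposure at 37 °C.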
# IL1B secr inh – blocks inflammasome-driven IL-1 beta release. THP-1 LPS/ATP IL-1B secretion, AlphaLISA, 16 h; stronger effect = lower value. activity change, % at 57.5 µM. 360,000 compounds, 4.7% hits. AID 743279; in the data active = activity change below about -50%; inconclusive = mostly about -30% to -49%; also: % is scaled to controls: 0 for no effect and ±100 for the full control effect
#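 THP-1 cells pretreated 1 hr with compounds (up to 57.5 uM final), then stimulated with LPS (250 ng/mL final) plus ATP (1.25 mM final); secreted IL-1B measured by AlphaLISA after 16 hr, decreased signal indicating inhibition.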
# * = called active by the depositor; u = inconclusive; x = no result shown; [ ] = another dose, or the depositor's remark. Sampled rows, rich in hits. Any-hit rate of the full collection: about 6.5%. Unless noted, calls follow the shape of the dose curve; as a rule, active = well fitted curve in the direction sought with a large enough effect; inconclusive = small, poorly fitted or top-dose-only effect, or another doubt; inactive = no such curve, though single readings can be large; an effect the other way counts as inactive or inconclusive.
SMILES,Giardia killer,HT1080NT lethal,HepG2 tox,TGFb inhibitor,HT1080 IDH1KD tx,IL1B secr inh
CCOC(=O)c1c(C)n(CC(O)CN(C)C)c2cc(Br)c(OC)cc12 (stereo unspecified),12,0%,-18%,28%,-12%,-79*
CCc1c(-c2ccccc2)nc2sc3c(c2c1N)CCCC3,-3,1%,-4%,-30%,-22%,-84*
CCN1C(=O)C(O)(C2COC(C)(C)CC2=O)c2ccccc21 (stereo unspecified),5,22%,7%,1%,25%,5
Cc1cc(C)c(NC(=S)N(Cc2cccnc2)Cc2ccco2)c(C)c1,-9,5%,-2%,1%,-3%,25
CCc1ccc(Oc2nnnn2-c2ccc(C(N)=O)cc2)cc1,6,13%,5%,14%,-6%,-12
CN(C)C/C=C/C(=O)Nc1cccc(-c2c[nH]c3ncnc(Oc4ccc(NC(=O)CC(=O)Nc5ccc(F)cc5)cc4F)c23)c1,u,-14%,-35%,-10%,-10%,-90*
CCOc1ccc(S(=O)(=O)NCC(=O)OCc2nnc(-c3ccccc3)o2)cc1,-10,3%,8%,29%,7%,4
CCOC(=O)c1sc(N(Cc2ccccc2)C(=O)COC(=O)c2ccc(O)cc2)nc1C,-16,-19%,-97%,13µM*,-21%,u
COc1cccc(CNCCNC(=O)c2nonc2N)c1,4,-4%,-5%,-1%,-1%,-11
O=C(/C=C/c1ccc(Cl)cc1)NC1CC2CCC1C2 (stereo unspecified),-20,-5%,-1%,-7%,-10%,-99*
O=C(c1ccc(COc2ccc(Cl)cc2)o1)N1CCN(Cc2ccc3c(c2)OCO3)CC1,-2,-27%,2%,-9%,-22%,-76*
CCCN1C(=O)C(Cc2nc3ccccc3c(=O)n2CC)c2cc(Br)ccc21 (stereo unspecified),x,x,-30%,7.9µM*,x,x
N#Cc1cnc(NN)nc1,13,26%,11%,-21%,6%,4
CCCCNC(=O)c1ccc2c(c1)N=C(CC)c1ccccc1S2,x,x,0%,-20%,x,x
O=C(NN=C1c2ccccc2-c2ccccc21)c1ccccc1,53,-29%,-24%,-10%,-4%,-12
O=c1c2ccccc2c2ccccc2c(=O)n1Nc1ccccc1,x,u,-36%,-5%,13µM*,1
O=c1c2ccccc2sn1-c1cc(S(=O)(=O)N2CCOCC2)ccc1N1CCCCC1,38,x,-1%,1%,x,x
Cn1nnnc1SCC(=O)N1c2ccccc2CCc2ccccc21,24,-8%,-15%,5%,-34%,11
OCc1cc(C(O)CNCCCCCCOCCCCc2ccccc2)ccc1O (stereo unspecified),-21,16µM*,-75%,u,u,-25
O=C(NNC(=O)C12CC3CC(CC(C3)C1)C2)c1ccccn1,-8,-21%,-44%,u,u,-97*
COc1ccc(C2CC(=O)N(Cc3ccc(F)cc3)c3ccccc3S2)cc1 (stereo unspecified),x,x,-43%,16µM*,x,x
CC(C)c1c(C(=O)N/N=C/c2cccc(OCc3ccccc3)c2)nnn1-c1nonc1N,0,0%,-27%,u,-10%,-84*
CN(CCC1CCOCC1)C(=O)CC1C(=O)NCCN1CC1CCCCC1 (stereo unspecified),-17,7%,4%,20%,11%,0
Cc1onc(-c2ccccc2)c1C(=O)OCC(=O)Nc1ccc(C#N)cc1,2,6%[9.24 µM],-15%,u,u,u
COc1ccc(Cl)cc1NC(=O)c1cc(S(=O)(=O)N2CCCC2)cn1C,3,-8%,-44%,-6%,-1%,-26
SMILES,Giardia killer,HT1080NT lethal,HepG2 tox,TGFb inhibitor,HT1080 IDH1KD tx,IL1B secr inh
Cc1ccc(-c2csc3ncnc(Sc4nnc(CN5CCCCCC5=O)o4)c23)cc1,-11,0%,-100%,0%,-11%,-98*
O=C(C1CCN(S(=O)(=O)c2cccc3cccnc23)CC1)N1CCCCC1,-12,-2%,4%,-2%,-2%,56
CCOc1cc(CNCCN2CCOCC2)ccc1OCc1ccccc1Cl,-4,u,-20%,5%,u,u
COc1ccccc1NC(=O)c1ccccc1NC(=O)c1cc(Cl)ccc1NC(=O)c1ccco1,6,-19%,1%,u,-12%,56
COc1ccc2nc(C)cc(Nc3ccccc3O)c2c1,10,-10%,-26%,u,-8%,u
O=S(=O)(c1ccc(F)cc1)N(Cc1nc(-c2ccccc2)no1)C1CCCCC1,x,x,-19%,-30%,x,x
CCOC(=O)c1c2c(n(C)c1C)C(=O)C(=O)c1ccc(Br)cc1-2,5,u,-46%,u,u,37
O=C(NCC1CCCCC1)c1ccccc1[N+](=O)[O-],-6,0%,0%,6%,-3%,32
O=C(Cc1c(Cl)cccc1Cl)Nc1cccc(S(=O)(=O)N2CCOCC2)c1,-7,10%,3%,-10%,15%,-5
Cc1cc(C)c(C)c(N=Nc2nc3ccccc3n2C)c1C,-1,u,-31%,u,u,u
CC(=O)Nc1ccc(Cl)c(C(N)=O)c1,12,24%,-7%,u,-1%,0
c1ccc(Nc2nc(NCc3ccco3)c3ccccc3n2)cc1,18,21µM*,-77%,u,23µM*,-94*
CN(C)c1ccc(-n2cccc2/C=C/[N+](=O)[O-])cc1,9,6.5µM*,-3%,11%,6.5µM*,-101*
Cc1cc2nc(/N=C(\N)NC(=O)C(C)C)nc(C)c2cc1C,-2,-25%,0%,-23%,-15%,-93*
Cc1cccc(C)c1NC(=O)C(c1ccccc1)N1CCC2(CC1)OCCO2 (stereo unspecified),-3,-2%,-3%,14%,-3%,-8
CCCN(CCC)CC(O)Cn1cc(/C=C/C(=O)c2ccc(C)cc2)c2ccccc21 (stereo unspecified),x,x,8.9µM*,u,x,x
Cc1ccc2nc(-c3cccnc3)c(Nc3ccccc3C)n2c1,7,1%,-29%,-28%,1%,-52*
CCNc1nc(NCc2ccco2)c2ccccc2n1,x,x,-8%,u,x,x
